IDH1 R132H inh: human IDH1 R132H inhibition. IDH1-R132H enzyme, NADPH consumption, diaphorase/resazurin fluorescence. hit rate 0.093% among 390,000. AID 602179. Potency, µM (titrated, usually from 76.6 µM), for the others: at the top dose activity change, negative = inhibition, hits mostly inhibitors; further: potency means the concentration at half of the fitted maximal effect; on the % scale 0 is the no-effect control and ±100 the full control effect; nearly all actives have a fitted effect of over 65% in size
Target sequence (O75874 whole entry R132H, stated change not applied): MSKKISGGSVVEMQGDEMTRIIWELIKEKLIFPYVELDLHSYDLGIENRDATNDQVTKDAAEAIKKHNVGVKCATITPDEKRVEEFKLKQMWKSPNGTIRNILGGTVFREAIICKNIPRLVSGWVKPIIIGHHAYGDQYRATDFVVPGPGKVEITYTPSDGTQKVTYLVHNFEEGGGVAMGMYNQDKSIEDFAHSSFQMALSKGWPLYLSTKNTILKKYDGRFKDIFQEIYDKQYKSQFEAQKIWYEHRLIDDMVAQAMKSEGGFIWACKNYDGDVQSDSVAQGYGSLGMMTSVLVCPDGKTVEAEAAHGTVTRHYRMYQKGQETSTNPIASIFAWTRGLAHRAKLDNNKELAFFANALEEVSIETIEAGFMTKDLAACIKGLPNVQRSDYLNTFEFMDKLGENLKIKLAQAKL
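IDH1-R132H (0.5 ug/mL dispensed) in pH 7.5 Tris buffer was preincubated 30 min with compound, then given a substrate mix of 0.016 mM NADPH and 2 mM alpha-KG for 80 min at room temperature; remaining NADPH was read by diaphorase/resazurin fluorescence.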
LDHA block: LDHA (human) enzyme inhibition | purified LDHA, NADH/diaphorase-resazurin fluorescence; stronger effect = lower value | hit rate 0.15% among 480,000 | P00338 | AID 1347041 | activity change, % (values are at about 110 or 230 µM); in the data active means activity change below about -30%; inconclusive means mostly about -25% to -30%;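 further: plate controls were DMSO wells for no effect and wells without enzyme for full effect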
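Enzyme activity of human lactate dehydrogenase 5 (2 nM; 0.06 mM NADH, 0.2 mM pyruvate, 5 min, RT) is measured via a resazurin/diaphorase fluorescence readout of residual NADH.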
aSyn yeast inh: inhibitors of alpha-synuclein toxicity in yeast. Yeast expressing alpha-synuclein, growth rescue, BacTiter-Glo, 24 h. Potency, µM (top dose mostly 46.1 µM), without a hit: at the highest dose growth rescue (activation), most hits filed as activators. hit rate 0.14% among 370,000; further: potency means the concentration at half of the fitted maximal effect; % of control where 0% means no effect; nearly all actives have a fitted effect of over 65% in size
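Galactose-induced alpha-syn yeast (OD600=0.02, raffinose-pregrown) + pinned cpd, 24 hr, 30 deg C; growth by BacTiter-Glo luminescence. Growth restoration scores as activation.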
TDP43 rescue: TDP-43 toxicity inhibition in yeast. hit rate 1.8% among 410,000. Potency, µM (series often up to 46.1 µM), for the others: at the highest dose growth rescue (activation), hits mostly activators. TDP-43 expressing yeast growth rescue, BacTiter-Glo, 24 h; further: potency means the concentration at half of the fitted maximal effect; % of control where 0% means no effect; nearly all actives have a fitted effect of over 50% in size
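In this qHTS, compounds that restore growth of yeast expressing TDP-43 appear as activators. Cells (OD600=0.02, galactose medium, raffinose-pregrown) are incubated with compound 24 hr at 30 deg C and growth is quantified by BacTiter-Glo.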
Abeta rescue: A-beta toxicity reversal in yeast. yeast expressing A-beta42, growth rescue, OD600, 48 h; response scale: 0% DMSO, 100% iron-clioquinol control. Potency, µM (titrated, usually from 46.1 µM), most hits filed as activators. hit rate 0.063% among 410,000; further: potency means the concentration at half of the fitted maximal effect; nearly all actives have a fitted effect of over 55% in size
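Growth rescue measured by 600 nm absorbance after 48 h yeast culture at 30 C with compound. Values normalized between DMSO and an equimolar ferric chloride plus clioquinol control.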
FUS yeast rescue: FUS proteinopathy suppression in yeast. S. cerevisiae FUS-expressing, growth rescue, OD600, 24 h. hit rate 0.24% among 390,000. AID 1347120. Potency, µM (series often up to 76.6 µM), hits mostly activators;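 further: potency means the concentration at half of the fitted maximal effect; plate controls were DMSO vehicle for no effect and reference control for full effect; nearly all actives have a fitted effect of over 55% in size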
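FUS-expressing yeast, raffinose-pregrown, induced in 2% galactose minimal medium at OD 0.005; compounds in a dilution series, 24hr at 30C. Growth restoration read as absorbance at 600 nm. CP55940 positive control, DMSO negative.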
* = called active by the depositor; i = inactive; ? = inconclusive; . = not tested or not shown; [ ] = another dose, or the depositor's remark. An excerpt weighted towards active compounds, which were near 2% of everything screened. Unless noted, the call rests on the fitted dose curve; in most records, active means well fitted curve in the direction sought with a large enough effect; inconclusive means small, poorly fitted or top-dose-only effect, or another doubt; inactive means no such curve, though single readings can be large; an effect the other way counts as inactive or inconclusive.

SMILES	IDH1 R132H inh	LDHA block	aSyn yeast inh	TDP43 rescue	Abeta rescue	FUS yeast rescue
Cc1ccc(S(=O)(=O)N2CCN(C(=O)c3ccc(COc4ccccc4)o3)CC2)cc1	0%	-8	-3%	20%	i	i
CC(=O)c1cnc2nc(SCc3ccc(C)cc3)nn2c1C	5%	-10	0%	4%	i	i
O=C(NCC1CCN(C(=O)c2c(F)c(F)c(F)c(F)c2F)CC1)c1c(F)c(F)c(F)c(F)c1F	1%	-3	13%	13µM*	i	.
Cc1ccc(Cc2c[nH]c(=S)s2)cc1	-8%	-7	1%	11µM*	i	i
O=C(Oc1cc(Cl)ccc1Cl)c1ccc(N2CCOCC2)c([N+](=O)[O-])c1	4%	0	2%	?	5.6µM*	i
Cc1nc2ccccc2nc1SCC(=O)Nc1ccccc1OC(F)F	.	7	.	.	.	.
CCn1c(COc2ccc(C)cc2)nnc1SCC(=O)Nc1cc(OC)ccc1OC	0%	-2	2%	13µM*	i	?
CCOc1ccc2nc(N(Cc3cccnc3)C(=O)C3CCCCC3)sc2c1	-4%	-3	.	?	i	i
Cc1cc(Sc2ccc(NC(=O)c3cccc(Cl)c3)cc2)c2ccccc2n1	.	14	.	.	.	.
CC(=O)n1nc(-c2ccccc2)cc1-c1ccccc1	2%	6	17%	13µM*	i	i
Cc1nc(N2CCOCC2)c2c(C(=O)N3CCN(c4cccc(C(F)(F)F)c4)CC3)c(C)oc2n1	-6%	-3	.	?	i	i
Cc1cc(Cl)ccc1C1=CC(=O)C[C@H](c2ccc(F)cc2)C1	-3%[38.3 µM]	1	-10%	14µM*	i	i
CCOC(=O)CSc1c(-c2cccs2)[nH]c2ccccc12	11%	0	4%	16µM*	?	i
Cc1cc(Br)ccc1SCC(=O)OCC(=O)Nc1ccccc1OC(F)F	.	9	.	.	.	.
COc1ccc(C2C(C#N)=C(N)OC(C(C)(C)C)=C2C#N)c(OC)c1OC (configuration not stated)	.	66	.	.	.	.
CN(CC(=O)Nc1cccc(Cl)c1)S(=O)(=O)/C=C/c1ccccc1	-8%	-16	?	18µM*	i	i
O=C(c1ccc(NC(=S)Nc2ccc(Cl)c(Cl)c2)cc1)N1CCCC1	8%	2	-63%	18µM*	i	i
O=S(=O)(c1ccc2c(c1)OCCO2)c1nc(-c2ccco2)oc1NCCCn1ccnc1	.	-10	.	.	.	.
Cc1ccc(C2=C(c3ccc([N+](=O)[O-])cc3)C(=O)OC2)cc1C	-2%	-11	-4%	13µM*	i	i
CNC(=S)/N=C/NOCc1ccc(Cl)cc1Cl	22%	-16	-21%	10µM*	i	i
CC1CC=C2C(C#N)=C(N)C(C#N)(C#N)C(c3cccs3)C2C1 (configuration not stated)	21µM*	12	-13%	13%	i	i
N#CCCN1CCN(c2ccc(NS(=O)(=O)c3ccc(F)cc3Cl)c(C(=O)O)c2)CC1	.	-2	.	.	.	.
Clc1ccc(COn2c(-c3ccccc3)nc3ccccc32)cc1	6%	-5	-19%	18µM*	i	i
CCOC(=O)c1ccc(S(=O)(=O)Nc2ccccc2-c2nnc3n2CCCCC3)cc1	.	-3	.	.	.	.
c1ccc(-c2nnc3ccc(SCc4ccco4)nn23)cc1	.	0	.	.	.	.
SMILES	IDH1 R132H inh	LDHA block	aSyn yeast inh	TDP43 rescue	Abeta rescue	FUS yeast rescue
CCOc1ccc(N2C(=O)/C(=C\c3ccccc3OC)S(=O)(=O)C2c2cccc([N+](=O)[O-])c2)cc1 (configuration not stated)	1%	-2	-52%	11µM*	i	i
CC(C)c1ccc(/C=N/O)cc1	.	0	.	.	.	.
COC(=O)N1C(=O)[C@](c2ccsc2)(C(C)C)N1C(=O)OC	-8%	1	-5%	20µM*	i	i
Cc1ccc(C2CC(=O)Nc3c2ccc2ccccc32)cc1[N+](=O)[O-] (configuration not stated)	16%	-7	11%	25µM*	i	i
COc1ccc(C2CC(=O)c3cnc(NC(=O)c4cccc(OC)c4)nc3C2)cc1 (configuration not stated)	-1%	-9	1%	?	i	i
CCc1ccc(NC(=O)c2nc3ccccc3nc2N2CCCC2)cc1	.	-31*	.	.	.	.
CCNC(=S)N/N=C(\C)c1ccc2ccccc2c1OC(F)F	2%	1	-9%	?	5.6µM*	?
COC(=O)c1cccc(NC(=O)c2nsc3ccccc23)c1	.	-8	.	15%	i	i
Cc1ccc(-n2c(SCc3nc(-c4ccc(Cl)cc4)no3)nnc2-c2ccncc2)cc1	-6%	-4	.	35µM*	i	?
O=C1c2ccccc2NC(c2ccc(F)cc2)N1Cc1ccco1 (configuration not stated)	1%	-3	15%	-11%	i	?
CC1(C)Oc2ccc3ccc(=O)oc3c2/C(=C/NNC(N)=S)C1=O	-2%	-14	-5%	1%	i	i
CCOC(=O)c1cccc(-n2cnc(/C=C3\NC(=O)N(CC(=O)O)C3=O)c2)c1	.	-3	.	.	.	.
COc1ccc(S(=O)(=O)NCC(c2cccs2)S(=O)(=O)c2ccccc2)cc1OC (configuration not stated)	-5%	-1	.	3.2µM*	i	i
Cc1nc(Nc2nc(C(C)C)cc(=O)[nH]2)nc2c(C)cccc12	.	9	.	.	.	.
CCOc1cc(C2c3c(-c4ccccc4O)n[nH]c3C(=O)N2Cc2cccnc2)ccc1O (configuration not stated)	7%	3	.	-7%	i	i
Cc1cc2occ(CC(=O)N(C)CC(=O)Nc3c(C)cccc3C)c2cc1C	4%	-2	9%	26%	i	i
CCCCN(C)C(=O)c1cc2cc3ccc(OC)cc3nc2o1	-7%	-4	2%	16µM*	i	i
Cc1cc(C)c2nc(SCC(=O)Nc3sccc3C(N)=O)cc(C)c2c1	.	3	.	.	.	.
CC(C)C1OC2c3cccc4cccc(c34)C2N1c1ccccc1 (configuration not stated)	4%	7	0%	13µM*	i	i
O=C(Oc1ccc(Cl)c2cccnc12)c1ccco1	0%	5	11%	32µM*	i	i
CCCCNC(=S)N1CCn2cccc2C1c1ccc(F)cc1 (configuration not stated)	2%	-7	7%	16µM*	i	?
N#C/C(=C/c1ccc(N2CCCCCC2)o1)c1ccc(Cl)cc1	11%	28	-61%	-94%	i	22µM*

Source: PubChem
